88 compounds from ChEMBL document CHEMBL3988442, “University of Dundee, Small-Polar-MMV Screening Library” (2021) can be followed below.

SMILES strings stand for the structures. Among all 48,000 compounds or so, about 13,000 (27%) showed an effect of 50% or more. This is one part of the list.

This assay has as its system Wolbachia pipientis. The experiment in a line: Anti-Wolbachia Cell-Based Screen. To be noted: 5 µM. It is filed as functional. Details: scale not given: in the data most compounds retested in dose-response had high values.
With `CC(C)c1cc(CN2CCN(c3cccnc3)CC2)n(C)n1`, the “Percent Effect” value is 9.429%.
For the compound `CO[C@H]1CCN(Cc2ccccn2)[C@@H]2CN(Cc3ccco3)C[C@H]12.O=C(O)C(F)(F)F.O=C(O)C(F)(F)F.O=C(O)C(F)(F)F`, the “Percent Effect” value is -3.065%.
With `Cc1noc(C)c1C(=O)N1CCC2(CC1)c1nc[nH]c1CCN2C`, the “Percent Effect” value is 14.77%.
To `CCS(=O)(=O)N1CC[C@H](OC)[C@H]2CN(Cc3ccncc3)C[C@H]21.O=C(O)C(F)(F)F.O=C(O)C(F)(F)F` belongs 4.967%; to `CN(C[C@@H]1CCC[C@@H]2CN(Cc3cccnc3)C[C@@H]21)C1CC1.O=C(O)C(F)(F)F.O=C(O)C(F)(F)F`, 2.908%.
The same measure for `CCNC(=O)c1cn(C(C)(C)C)c2ncccc12`: 133.4%; for `COc1c(CNCCc2c[nH]c3ccccc23)c(C(C)C)nn1C`: 95.04%; for `O=C(O)C(F)(F)F.O=C(O)C(F)(F)F.O=C([C@H]1CN(Cc2cccnc2)C[C@H]2OCC[C@@H]12)N1CCCO1`: -1.635%.
To `COCC(=O)NC(C)Cc1cccc(Br)c1` (stereo not drawn) belongs -14.37%; to `Cc1noc(CN2CC=C(c3cnn(C4CCS(=O)(=O)C4)c3)CC2)n1` (stereo not drawn), -14.25%.
For `CNc1ncccc1C(=O)N1CCN(C)C2(CCN(C)CC2)C1`, the “Percent Effect” value is recorded as -3.315%.
To `O=C(O)C(F)(F)F.O=C(O)C(F)(F)F.O=C(O)CN1CCC(F)(F)C2(CCN(c3ccccn3)C2)C1` (stereo not drawn) belongs -9.228%; to `CCOC(=O)[C@@H]1[C@@H](c2ccccc2)CN2CCN(C(=O)C3CC3)C[C@H]12`, 90.7%.
The same measure for `CC[C@H]1CN2CC[C@H]1C[C@@H]2CNCc1ccc2c(c1)OCO2`: 5.104%; for `COCCN1C[C@H]2CCC[C@@H](CNc3ncccn3)[C@H]2C1.O=C(O)C(F)(F)F.O=C(O)C(F)(F)F`: 1.407%; for `Cc1cccc(CO[C@@H]2CC[C@H]3[C@H]2OCCN3Cc2ccoc2)n1`: 89.7%.
`Cc1cc(CN2CC[C@]3(C[C@@H](OCC(=O)N(C)C)CO3)C2)no1.O=C(O)C(F)(F)F`: the “Percent Effect” value is 25.8%.
The same measure for `CNc1nc(C(=O)N2C[C@@H]3CCN(C)[C@@H]3C2)cs1`: 2.53%; for `Cc1noc(C)c1CN1CC[C@@H]2O[C@@H](COCC(C)C)CC[C@@H]21.O=C(O)C(F)(F)F`: -18.54%; for `Cc1noc(C)c1CN1CCOC2(CCCN(c3nncs3)C2)C1.O=C(O)C(F)(F)F` (stereo not drawn): -6.2%.
To `O=C1Nc2ccccc2CC12CCN(CCO)C2` (stereo not drawn) belongs -5.884%; to `Cc1nc(CN2C[C@@H]3OCCN(c4ncc(F)cn4)[C@@H]3C2)cs1`, -23.28%.
To `CC(=O)N1CC2(CCNCC2)c2cc(Cl)ccc21.Cl` belongs 94.12%; to `COc1ccc(Cl)cc1CC(=O)N1CCN(CC(C)(C)O)CC1`, 104.9%.
Regarding `Cc1cccc(CN2CC[C@@H]3[C@@H]2CCN3Cc2cccs2)n1.O=C(O)C(F)(F)F.O=C(O)C(F)(F)F`, the “Percent Effect” value turned out to be 102.2%.
The same measure for `COCCN(CCOC)C(=O)c1cn(C(C)(C)C)c2ncccc12`: 135.3%.
The same measure for `Cc1cc(C(=O)N[C@H]2COC[C@@H]2N2CCOCC2)c2ccc(F)cc2n1`: -11.09%; for `CCC/C=C/c1ccc(CN2CCN(C)CC2)cn1`: -3.388%; for `COCCN1CCCC12CCN(c1ncccn1)CC2.O=C(O)C(F)(F)F`: -7.716%.
The same measure for `CN(C)[C@@H]1CN(C(=O)Cc2ccc(F)cc2)[C@@H]2CCCO[C@H]12.O=C(O)C(F)(F)F`: 85.9%; for `O=C(O)C(F)(F)F.O=C(O)C(F)(F)F.c1ccc(CO[C@@H]2C[C@H]3CN(c4ncccn4)CCN3C2)cc1`: 2.223%; for `COCCN1CC[C@@H]2CN(Cc3cccnc3OC)C[C@@H]2C1.O=C(O)C(F)(F)F.O=C(O)C(F)(F)F`: 130.6%.
Turning to `Cc1nc(CN2CCN(C(=O)Cc3cccc(Cl)c3)CC2)no1`, the “Percent Effect” value is on record as 6.745%.
The same measure for `COCCN1CCN(S(C)(=O)=O)Cc2ccc(C)nc21.O=C(O)C(F)(F)F`: 1.772%; for `Clc1cncc(N2CCN(Cc3ccon3)CC2)n1`: 98.12%; for `Cc1cccc(CN2C[C@@H]3COC[C@H](NS(C)(=O)=O)[C@@H]3C2)n1.O=C(O)C(F)(F)F.O=C(O)C(F)(F)F`: 86.62%.
To `Fc1cnc(N2CCN3C[C@H](Oc4cccnc4)C[C@H]3C2)nc1.O=C(O)C(F)(F)F.O=C(O)C(F)(F)F.O=C(O)C(F)(F)F` belongs 90.39%; to `Cc1n[nH]c(C)c1CC(=O)N1CCCN(C)C2(CCN(C)CC2)C1`, 0.449%; to `Cc1ncc(CC(=O)N2C[C@@H]3CC[C@H](C2)N(CC2CCC2)C3)c(=O)[nH]1`, 1.908%.
Consider `Cc1ncc(CN2CCN(C(=O)N(C)C)[C@@H]3CS(=O)(=O)C[C@@H]32)cn1`, for which the “Percent Effect” value stood at 93.36%.
For `Cc1nc(CC(=O)N2CCN(C(C)c3ccccc3F)CC2)cs1` (stereo not drawn), the “Percent Effect” value is recorded as -7.662%.
To `COCCn1cncc1CN1CCC(C(C)=O)(c2ccccc2)CC1` belongs -9.89%; to `O=C(c1[nH]c2ccc(Cl)cc2c1Cl)N1CCC2(CC1)OCCO2`, -4.336%.
The same measure for `COc1ccc(CC(C)Nc2cccc(F)c2)cc1` (stereo not drawn): 103.5%; for `N#CC1(c2ccccc2)CCN(C(=O)C2CCCN(C(N)=O)C2)CC1` (stereo not drawn): 6.737%.
To `CN1CCO[C@H]2CN(C(=O)c3ccncc3F)C[C@H]21.O=C(O)C(F)(F)F` belongs -9.265%; to `Cc1cc(NC2CC3(CCN(Cc4csc(C)n4)C3)C2)ncn1` (stereo not drawn), 114%.
On to `Cc1noc(C)c1CN1C[C@@H]2OCCN(Cc3cnn(C)c3)[C@@H]2C1`, for which the “Percent Effect” value was -6.904%.
For `Cc1noc(C)c1CN1C(=O)[C@H]2CC[C@@H]1CN(Cc1ncc[nH]1)C2`, the “Percent Effect” value is given as -9.267%.
To `O=C(O)C(F)(F)F.O=C(O)C(F)(F)F.O=C1CC2(CCN(Cc3ccccn3)C2)CN1c1cccnc1` (stereo not drawn) belongs 1.703%; to `COc1ccc(F)cc1C(=O)C1CCCN(Cc2cnc(C)s2)C1` (stereo not drawn), -11.09%; to `Cc1nc(CN2CCC3(C2)CN(C(=O)c2conc2C)C3)cs1`, 97.08%.
On to `Cc1n[nH]c2c1C(c1ccc(O)c(Cl)c1)SCC(=O)N2` (stereo not drawn), for which the “Percent Effect” value is recorded as 5.211%.
The same measure for `NCC1(c2cccc(C(F)(F)F)c2)CCC1`: 15.34%; for `Cc1noc(C)c1CN1C[C@@H]2CC(F)(F)C[C@@H]2C1.O=C(O)C(F)(F)F`: 103.5%; for `CC[C@H](C)[C@@H](CO)NC(C)Cc1ccc(F)cc1` (stereo partly drawn): 95.88%.
To `O=C(O)C(F)(F)F.O=C(c1ccc[nH]1)N1CCC2(CCCN2Cc2cccnc2)CC1` belongs -12.51%.
To `Cl.O=C(N1CCOCC1)N1CCCC2(CCCNC2)C1` (stereo not drawn) belongs -22.36%; to `Cc1ccc(F)cc1CC(=O)N(CCN1CCOCC1)Cc1ccco1`, -4.12%; to `CC(=O)N1C[C@H]2CNC[C@@]2(C(=O)NCCCOc2cccnc2)C1`, -25.71%.
In the case of `CO[C@@H]1CCN(S(=O)(=O)N(C)C)[C@@H]2CN(Cc3ccncc3)C[C@@H]21.O=C(O)C(F)(F)F.O=C(O)C(F)(F)F`, the “Percent Effect” value was 7.733%.
To `CC(C)NC(=O)C1CCC2(CCNCC2)C1` (stereo not drawn) belongs -35.43%; to `COc1c(CNCCc2c[nH]c3cc(F)ccc23)c(C(C)C)nn1C`, 79.98%.
The same measure for `CCCN1CCN(C(=O)c2cnc(C)nc2)[C@H]2CS(=O)(=O)C[C@H]21`: -7.853%.
With `CN(C)C(=O)[C@@H]1CC[C@@H]2[C@@H](CCN2Cc2ccccn2)O1.O=C(O)C(F)(F)F.O=C(O)C(F)(F)F`, the “Percent Effect” value was -15.27%.
The same measure for `O=C(Nc1ccccc1)[C@H]1CN2CCC1C[C@@H]2Cn1cc(CO)nn1` (stereo partly drawn): -4.286%.
Regarding `O=C1NC[C@H]2CN(Cc3nccs3)CCN12`, the “Percent Effect” value is given as 4.843%.
For `Oc1cccc2ccc(CN3CCC4(CCNCC4)C3)nc12`, the “Percent Effect” value was determined as 2.778%.
The same measure for `CC(C)(C)n1cc(C2=CCN(CCNC(=O)c3ccccc3)CC2)cn1`: -2.502%; for `O=C(Nc1ccccc1)[C@H]1CN2CC[C@H]1C[C@@H]2Cn1cc(CCO)nn1`: -5.907%; for `COc1cccc(CC(C)NC(=O)NCCNC(C)=O)c1` (stereo not drawn): -2.176%.
The same measure for `Cc1noc(C)c1CN1C(=O)[C@H]2CC[C@@H]1CN(Cc1nccs1)C2`: -3.876%.
The same measure for `COc1cccc(CC(C)NC(=O)NC(C)C)c1` (stereo not drawn): -4.746%; for `O=C(NCc1ccccn1)[C@@H]1COC[C@H]2CNC[C@H]21`: -0.4259%.
In the case of `Fc1cnc(N2CCC3(CC2)CN(Cc2cccs2)CCO3)nc1.O=C(O)C(F)(F)F.O=C(O)C(F)(F)F`, the “Percent Effect” value is 98.63%.
The same measure for `O=C(C1CCC1)N1CCN(Cc2cccnc2)[C@H]2CS(=O)(=O)C[C@H]21`: -3.397%; for `C[C@@H]1CN(Cc2ccco2)CCN1C(=O)Cc1ccccc1F`: 87.95%; for `CCC(=O)N1CCN(Cc2cnc(C)nc2)[C@H]2CS(=O)(=O)C[C@H]21`: 99.52%.
To `CCn1cncc1Cn1ncc2ccccc2c1=O` belongs 88.95%.
Turning to `O=C(O)C(F)(F)F.c1cnc(N2CCOCC3(CCCN(Cc4cc[nH]n4)C3)C2)nc1` (stereo not drawn), the “Percent Effect” value stood at -14.28%.
The same measure for `CC(C)CCC(=O)N1C[C@H]2CCN[C@H]2C1`: 107.3%; for `c1cc(NC2CC3(CCN(Cc4cscn4)C3)C2)ncn1` (stereo not drawn): 101.6%.
To `CCN1CCC2(COCc3cnc(NCC4CC4)nc32)C1.O=C(O)C(F)(F)F` (stereo not drawn) belongs -6.306%; to `Cl.Cl.c1ccc(COC[C@H]2CCC[C@@]23CNCCO3)nc1`, 88.66%.
To `CC(Cn1ccnc1)NS(=O)(=O)c1ccc(C#N)c(Cl)c1` (stereo not drawn) belongs 2.375%.
Regarding `CN1CCC2(CC1)C(=O)N(C)c1ccc(F)cc12.Cl`, the “Percent Effect” value amounted to -19.58%.
To `N#CC1(c2ccccc2)CCN(C(=O)CN2C(=O)CCNC2=O)CC1` belongs -11.36%; to `CCC(O)CN1CCN(C(=O)Cc2nc(-c3ccco3)oc2C)CC1` (stereo not drawn), -5.833%.
